Measured values reported in PubChem BioAssay AID686977 (Southern Research Specialized Biocontainment Screening …, 2013).
Hit rate of the full screen: of about 9,400 compounds, fewer than 10 were called active. Inconclusive results (about 5%) are left out. Not all results are given here. Measured potencies and affinities stand elsewhere. Unmarked numbers belong to inactive results. The rule behind the calls is not given here.

Test: Vibrio cholerae quorum sensing activators, luminescence (AID 686977)
Settings: V. cholerae quorum sensing reporter, 6 h, active compounds read high; dose 50, dose unit µM unless noted

| SMILES | luminescence |
| --- | --- |
| Cc1ccc(C(=O)c2ccc([N+](=O)[O-])cc2)cc1C | 40 |
| COC(=O)c1c(NC(=O)C2CC2)sc2c1CCCC2 | 40 |
| CS(=O)(=O)N(CC(=O)NCCC1=CCCCC1)C1CCCCC1 | 40 |
| O=C(CSc1nnc(C2CC2)n1Cc1ccccc1)c1cc2ccccc2o1 | 80 |
| COc1ccc(NC(=O)CSc2nc(O)cc(=O)n2C)cc1 | 0 |
| COc1cc(NC(=O)Cn2nc(C(F)(F)F)c3c2CCCC3)cc(OC)c1OC | 280 |
| CCOCCCN(Cc1ccco1)C(=O)c1cc2c(=O)[nH]c3ccc(C)cc3c2s1 | 0 |
| COc1cccc(-c2nc(CS(=O)CC(=O)NCc3ccccc3Cl)c(C)o2)c1 (stereo not drawn) | 0 |
| COC(=O)c1ccccc1NC(=O)C1CC(=O)N(c2ccccc2)C1 (stereo not drawn) | 0 |
| CCOC(=O)Cc1csc(-n2sc3ccccc3c2=O)n1 | 0 |
| O=C(NC1CCCc2ccccc21)C1CCN(C(=O)c2sccc2-n2cccc2)CC1 (stereo not drawn) | 40 |
| COC(=O)[C@H](C)NC(=O)Nc1cccc(C)c1 | 0 |
| CNC(=O)NC(=O)CSc1ncc(C(F)(F)F)cc1Cl | 0 |
| N#Cc1ccccc1OCC(=O)NC(N)=O | 0 |
| Cc1cc(NS(=O)(=O)c2ccc(NC(=O)C(C(C)C)N3C(=O)c4ccccc4C3=O)cc2)nc(C)n1 (stereo not drawn) | 0 |
| CCOC(=O)COc1cccc2c(=O)n(CC(=O)N3CCc4ccccc43)ccc12 | 0 |
| Cn1c(=O)c2c(nc(N3CCCCCC3)n2CCSc2nc3ccccc3o2)n(C)c1=O | 0 |
| O=C(Nc1ccc(Br)cc1F)C1CCCN(S(=O)(=O)c2cnc[nH]2)C1 (stereo not drawn) | 0 |
| O=C(Nc1nccs1)c1nc(-c2ccccc2)n(-c2ccccc2)n1 | 280 |
| Cc1csc2nc(CNC(=O)C3CC=CCC3C(=O)O)cn12 (stereo not drawn) | 0 |
| COC(=O)c1ccccc1NC(=O)Nc1nnc(N2CCC(C)CC2)s1 | 0 |

| SMILES | luminescence |
| --- | --- |
| CC(=O)Nc1nnc(-c2ccc(Cl)s2)o1 | 0 |
| CCOC(=O)N1CCN(C(=O)C2CCCN(S(=O)(=O)c3cccnc3)C2)CC1 (stereo not drawn) | 0 |
| O=C(CCc1ccccc1)Nc1ccc(F)cc1F | 40 |
| Cc1cccc(C)c1NC(=O)c1sccc1SCc1cccc(C(F)(F)F)c1 | 40 |
| COC(=O)c1cc(COc2ccc3c4c(c(=O)oc3c2)CCCC4)c(C)o1 | 0 |
| COc1ccc(OC)c(NC(=O)c2cn(C)c(=O)c3cc(OC)c(OC)cc23)c1 | 0 |
| CC1(C)CC(=O)c2cc(OCC(=O)N3CCOCC3)ccc2O1 | 40 |
| CC(C)C(NC(=O)c1cccs1)c1nnc(SCC(=O)Nc2nccs2)n1C (stereo not drawn) | 40 |
| COC(=O)c1nn(-c2ccccc2)c(Cl)c1/C=N/OCc1ccc(Cl)cc1Cl | 40 |
| CC(C)CC(=O)Nc1ccc(S(=O)(=O)NCc2ccco2)cc1 | 0 |
| CCOC(=O)C(C)Sc1nnc(Cc2cc(=O)[nH]c(=O)[nH]2)n1-c1ccc(OCC)cc1 (stereo not drawn) | 0 |
| CC1CCCCC1NC(=O)c1ccc(CNc2c(N3CCCC3)c(=O)c2=O)cc1 (stereo not drawn) | 0 |
| Cc1cnc(C(=O)Nc2cccc3cccnc23)cn1 | 40 |
| CN1CCN(c2cc3c(c4c2[nH]c2ccccc24)C(=O)CC(C)(C)C3)CC1 | 40 |
| Cc1cc(C(=O)CSc2nnc(-c3ccc(F)cc3)o2)c(C)n1CC1CCCO1 (stereo not drawn) | 0 |
| CCOC(=O)/C(C#N)=C\c1ccc(N2CCN(C)CC2)cc1 | 0 |
| CCOC(=O)C1CCN(C(=O)C2CCN(S(=O)(=O)c3cccc4cccnc34)CC2)CC1 | 0 |
| Cc1n[nH]c(=S)c2nn(-c3ccccc3F)c(C)c12 | 0 |
| Cn1c(C(=O)N2CCN(Cc3ccc4c(c3)OCO4)CC2)cc2c(=O)n(C)c3ccccc3c21 | 0 |
| CCC(Cc1ccccc1)NC(=O)CN1C(=O)CSc2ncccc21 (stereo not drawn) | 0 |
| OCCN1CCN(c2ncnc3ccc(Br)cc23)CC1 | 200 |

| SMILES | luminescence |
| --- | --- |
| CC1=CC(C)(C)N(S(=O)(=O)c2ccc(F)cc2)c2ccccc21 | 0 |
| COc1ccc(C(=O)Nc2cc3c(cc2C#N)OCO3)cc1S(=O)(=O)NCc1ccco1 | 0 |
| CCOC(=O)c1c(C)nc2ccccc2c1C | 40 |
| CCc1nn(CC(=O)NCCCN2CCc3ccccc3C2)c(=O)c2cc3sccc3n12 | 0 |
| COc1ccc(-n2nnnc2SCC#CCO)cc1 | 0 |
| Cc1nnc(SCC(=O)NCc2ccco2)n1Cc1ccccc1 | 0 |
| CC(C)OC(=O)CSc1nnc(-c2ccccc2)n1N | 40 |
| O=c1c2ccccc2nnn1CSc1nnc(-c2cccnc2)n1-c1ccccc1F | 0 |
| O=[N+]([O-])c1cc(-c2cnc3ccccc3n2)ccc1Oc1ccc(F)cc1 | 40 |
| Cc1ccc(CN(C)C(=O)C2CCCN2C(=O)c2cccs2)o1 (stereo not drawn) | 320 |
| CCn1cc(S(=O)(=O)CC(=O)Nc2cc(C)on2)c2ccccc21 | 0 |
| CCCCN(C(=O)c1cnc2n(c1=O)CCS2)c1ccccc1 | 0 |
| CCc1nc2c(cnn2-c2ccc(F)cc2)c(=O)n1-c1ccc(N2CCC(C)CC2)cc1 | 0 |
| O=C(NCC(c1cccnc1)N1CCN(c2ccccc2F)CC1)c1ccco1 (stereo not drawn) | 0 |
| CCC(C)NC(=O)CS(=O)Cc1nc(-c2cccc(OC)c2)oc1C (stereo not drawn) | 40 |
| Cc1ccc(-c2nnc(SCc3nc(N)nc(Nc4ccccc4C)n3)n2N)cc1 | 0 |
| O=C(NCc1ccco1)c1nnc(Cc2ccc(Cl)cc2)o1 | 0 |
| CCOC(=O)C1=C(c2ccccc2)O/C(=C(\C(=O)OC)C(F)(F)F)S1 | 40 |
| COc1ccc(C2N(C(=O)CN3CCOCC3)CCN2S(=O)(=O)c2ccccc2)cc1 (stereo not drawn) | 0 |
| Cc1cccc(N2CCN(C(=O)CN3CCOc4ccccc43)CC2C)c1 (stereo not drawn) | 0 |
| Cc1onc(-c2ccccc2Cl)c1C(=O)Nc1cccc(-c2nc3ncccn3c2C)c1 | 40 |
